# Laboratory results reported in article PMC11062922 (Nature Chemical Biology, 2023).
# Read-outs that look alike come from different tables or passages of the source.
# Assays:
# SIK3 = conditions: read-out: apparent Kd, n = 1
# SLK = conditions: read-out: apparent Kd, n = 1
substance,measurement,setting,value
Lestaurtinib,potency estimated from few doses,"SIK3; compound concentrations:100 nM and 1000 nM (sheet 'Lestaurtinib' of Supplementary Table 1),run:Lestaurtinib_02624_R1,Plate:MR020",1.91 µM
same,potency estimated from few doses,"SIK3; compound concentrations:100 nM and 1000 nM (sheet 'Lestaurtinib' of Supplementary Table 1),run:Lestaurtinib_02724_R1,Plate:MR021",1.3 µM
same,potency estimated from few doses,"SIK3; compound concentrations:100 nM and 1000 nM (sheet 'Lestaurtinib' of Supplementary Table 1),run:Lestaurtinib_02724_R2,Plate:MR021",1.32 µM
same,potency estimated from few doses,"SIK3; compound concentrations:100 nM and 1000 nM (sheet 'Lestaurtinib' of Supplementary Table 1),run:Lestaurtinib_02724_R3,Plate:MR021",1.35 µM
same,potency estimated from few doses,"SIK3; compound concentrations:100 nM and 1000 nM (sheet 'Lestaurtinib' of Supplementary Table 1),run:Lestaurtinib_02741_R2,Plate:MR023",1.3 µM
same,potency estimated from few doses,"SIK3; compound concentrations:100 nM and 1000 nM (sheet 'Lestaurtinib' of Supplementary Table 1),run:Lestaurtinib_02748_R1,Plate:MR024",1.41 µM
same,potency estimated from few doses,"SIK3; compound concentrations:100 nM and 1000 nM (sheet 'Lestaurtinib' of Supplementary Table 1),run:Lestaurtinib_02748_R2,Plate:MR024",1.49 µM
same,potency estimated from few doses,"SIK3; compound concentrations:100 nM and 1000 nM (sheet 'Lestaurtinib' of Supplementary Table 1),run:Lestaurtinib_02752_R1,Plate:MR025",1.43 µM
same,potency estimated from few doses,"SIK3; compound concentrations:100 nM and 1000 nM (sheet 'Lestaurtinib' of Supplementary Table 1),run:Lestaurtinib_02752_R2,Plate:MR025",1.72 µM
same,potency estimated from few doses,"SIK3; compound concentrations:100 nM and 1000 nM (sheet 'Lestaurtinib' of Supplementary Table 1),run:Lestaurtinib_02765_R2,Plate:MR026",1.36 µM
same,potency estimated from few doses,"SIK3; compound concentrations:100 nM and 1000 nM (sheet 'Lestaurtinib' of Supplementary Table 1),run:Lestaurtinib_02766_R1,Plate:MR027",1.13 µM
same,potency estimated from few doses,"SIK3; compound concentrations:100 nM and 1000 nM (sheet 'Lestaurtinib' of Supplementary Table 1),run:Lestaurtinib_02768_R3,Plate:MR028",1.51 µM
same,potency estimated from few doses,"SIK3; compound concentrations:100 nM and 1000 nM (sheet 'Lestaurtinib' of Supplementary Table 1),run:Lestaurtinib_02795_R1,Plate:MR022",2.15 µM
same,potency estimated from few doses,"SIK3; compound concentrations:100 nM and 1000 nM (sheet 'Lestaurtinib' of Supplementary Table 1),run:Lestaurtinib_02802_R1,Plate:MR029",1.99 µM
same,potency estimated from few doses,"SIK3; compound concentrations:100 nM and 1000 nM (sheet 'Lestaurtinib' of Supplementary Table 1),run:Lestaurtinib_02802_R3,Plate:MR029",1.72 µM
same,potency estimated from few doses,"SIK3; compound concentrations:100 nM and 1000 nM (sheet 'Lestaurtinib' of Supplementary Table 1),run:Lestaurtinib_02896_R3,Plate:MR030",1.21 µM
same,potency estimated from few doses,"SIK3; compound concentrations:100 nM and 1000 nM (sheet 'Lestaurtinib' of Supplementary Table 1),run:Lestaurtinib_03172_R1,Plate:MR031",1.42 µM
same,potency estimated from few doses,"SIK3; compound concentrations:100 nM and 1000 nM (sheet 'Lestaurtinib' of Supplementary Table 1),run:Lestaurtinib_03172_R2,Plate:MR031",1.54 µM
same,potency estimated from few doses,"SIK3; compound concentrations:100 nM and 1000 nM (sheet 'Lestaurtinib' of Supplementary Table 1),run:Lestaurtinib_03172_R3,Plate:MR031",1.13 µM
same,potency estimated from few doses,"SIK3; compound concentrations:100 nM and 1000 nM (sheet 'Lestaurtinib' of Supplementary Table 1),run:Lestaurtinib_03252_R1,Plate:MR032",1.35 µM
same,potency estimated from few doses,"SIK3; compound concentrations:100 nM and 1000 nM (sheet 'Lestaurtinib' of Supplementary Table 1),run:Lestaurtinib_03252_R2,Plate:MR032",1.13 µM
same,potency estimated from few doses,"SIK3; compound concentrations:100 nM and 1000 nM (sheet 'Lestaurtinib' of Supplementary Table 1),run:Lestaurtinib_03260_R2,Plate:MR033",1.42 µM
same,potency estimated from few doses,"SLK; compound concentrations:100 nM and 1000 nM (sheet 'Lestaurtinib' of Supplementary Table 1),run:Lestaurtinib_02339_R2,Plate:MR001",0.859 µM
same,potency estimated from few doses,"SLK; compound concentrations:100 nM and 1000 nM (sheet 'Lestaurtinib' of Supplementary Table 1),run:Lestaurtinib_02364_R2,Plate:MR002",1.54 µM
same,potency estimated from few doses,"SLK; compound concentrations:100 nM and 1000 nM (sheet 'Lestaurtinib' of Supplementary Table 1),run:Lestaurtinib_02364_R3,Plate:MR002",1.37 µM
same,potency estimated from few doses,"SLK; compound concentrations:100 nM and 1000 nM (sheet 'Lestaurtinib' of Supplementary Table 1),run:Lestaurtinib_02367_R1,Plate:MR003",1.35 µM
same,potency estimated from few doses,"SLK; compound concentrations:100 nM and 1000 nM (sheet 'Lestaurtinib' of Supplementary Table 1),run:Lestaurtinib_02367_R2,Plate:MR003",1.3 µM
same,potency estimated from few doses,"SLK; compound concentrations:100 nM and 1000 nM (sheet 'Lestaurtinib' of Supplementary Table 1),run:Lestaurtinib_02367_R3,Plate:MR003",1.53 µM
same,potency estimated from few doses,"SLK; compound concentrations:100 nM and 1000 nM (sheet 'Lestaurtinib' of Supplementary Table 1),run:Lestaurtinib_02381_R3,Plate:MR004",1.21 µM
same,potency estimated from few doses,"SLK; compound concentrations:100 nM and 1000 nM (sheet 'Lestaurtinib' of Supplementary Table 1),run:Lestaurtinib_02407_R2,Plate:MR005",1.67 µM
same,potency estimated from few doses,"SLK; compound concentrations:100 nM and 1000 nM (sheet 'Lestaurtinib' of Supplementary Table 1),run:Lestaurtinib_02422_R1,Plate:MR006",1.15 µM
same,potency estimated from few doses,"SLK; compound concentrations:100 nM and 1000 nM (sheet 'Lestaurtinib' of Supplementary Table 1),run:Lestaurtinib_02422_R3,Plate:MR006",1.36 µM
same,potency estimated from few doses,"SLK; compound concentrations:100 nM and 1000 nM (sheet 'Lestaurtinib' of Supplementary Table 1),run:Lestaurtinib_02438_R2,Plate:MR008",1.42 µM
same,potency estimated from few doses,"SLK; compound concentrations:100 nM and 1000 nM (sheet 'Lestaurtinib' of Supplementary Table 1),run:Lestaurtinib_02443_R3,Plate:MR009",0.992 µM
same,potency estimated from few doses,"SLK; compound concentrations:100 nM and 1000 nM (sheet 'Lestaurtinib' of Supplementary Table 1),run:Lestaurtinib_02482_R3,Plate:MR011",1.42 µM
same,potency estimated from few doses,"SLK; compound concentrations:100 nM and 1000 nM (sheet 'Lestaurtinib' of Supplementary Table 1),run:Lestaurtinib_02496_R2,Plate:MR013",1.31 µM
same,potency estimated from few doses,"SLK; compound concentrations:100 nM and 1000 nM (sheet 'Lestaurtinib' of Supplementary Table 1),run:Lestaurtinib_02496_R3,Plate:MR013",1.62 µM
same,potency estimated from few doses,"SLK; compound concentrations:100 nM and 1000 nM (sheet 'Lestaurtinib' of Supplementary Table 1),run:Lestaurtinib_02566_R3,Plate:MR014",1.13 µM
same,potency estimated from few doses,"SLK; compound concentrations:100 nM and 1000 nM (sheet 'Lestaurtinib' of Supplementary Table 1),run:Lestaurtinib_02572_R3,Plate:MR015",1.79 µM
same,potency estimated from few doses,"SLK; compound concentrations:100 nM and 1000 nM (sheet 'Lestaurtinib' of Supplementary Table 1),run:Lestaurtinib_02577_R2,Plate:MR016",1.32 µM
same,potency estimated from few doses,"SLK; compound concentrations:100 nM and 1000 nM (sheet 'Lestaurtinib' of Supplementary Table 1),run:Lestaurtinib_02577_R3,Plate:MR016",0.997 µM
same,potency estimated from few doses,"SLK; compound concentrations:100 nM and 1000 nM (sheet 'Lestaurtinib' of Supplementary Table 1),run:Lestaurtinib_02584_R2,Plate:MR017",1.32 µM
same,potency estimated from few doses,"SLK; compound concentrations:100 nM and 1000 nM (sheet 'Lestaurtinib' of Supplementary Table 1),run:Lestaurtinib_02584_R3,Plate:MR017",1.58 µM
